Drawing on PubChem BioAssay (NCI), this text covers growth for 19 molecules.

Structures are written as SMILES. Compounds without any hit were thinned out: in the full panel of roughly 83,000, 20% have a hit.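 Method: cells in 96-well plates; compound added at one concentration; 48 h incubation; percent growth measured; values under 10 scored active.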 Values without a mark were called inactive. The source made the active and inactive calls.

Test in all cases: NCI-60 one-dose screen, 48 h (100 = growth as untreated, 0 = no growth, -100 = all killed)
What all share (conditions): 10 µM unless noted

Experiment [1] concerns NCI-H23 lung.
Experiment [2] deals with NCI-H226 lung.
The subject of experiment [3] is NCI-H322M lung.
In experiment [4] the test system is HOP-62 NSCLC.
Experiment [5] relates to NCI-H460 lung.
In experiment [6] the test system is HOP-92 NSCLC.
Experiment [7] has as its system NCI-H522 lung.
The test system of experiment [8] is A549/ATCC NSCLC.
The subject of experiment [9] is 786-0 renal.
Experiment [10] relates to COLO 205 colon.

Take `COc1cccc(/C=C2\SC(=Nc3ccc(NC(C)=O)cc3)NC2=O)c1OC`: the growth was 92.2% in [1]; 103% in experiment [2]; 94.3% in [3]; 92.3% in experiment [4]; 99.7% in experiment [5]; 55.3% in experiment [6]. Also, the growth was 89.2% in experiment [7], 96% in experiment [8], 67.9% in experiment [9] and 111% in experiment [10].
On to `CC(=O)OC[C@H]1O[C@H](OC(C)=O)[C@H](NC(=O)/C=C/CCl)[C@@H](OC(C)=O)[C@@H]1OC(C)=O`, for which the growth is 75.4% in [1]; 109% in [2]; 84.5% in experiment [3]; 96.1% in [4]; 96.6% in [5]; 76.6% in experiment [6]. For the same molecule, the growth was -64% (active) in [7], 87.6% in [8], 68% in experiment [9] and 74.9% in [10].
In the case of `COc1ccc(/C=C/C(=O)c2ccc(O)c(CN3CCN(c4cc5c(cc4F)c(=O)c(C(=O)O)cn5C4CC4)CC3)c2)cc1`, the growth in experiment [1] is 37.7%; in experiment [2], 52.2%; in experiment [3] it was 22.6%; in experiment [4] it was 19.5%; in [5] it was 51.4%; in experiment [6], 10.1%. In addition, the growth was 16.9% in experiment [7], 22.3% in experiment [8], 27.8% in [9] and 102% in experiment [10].
Take `Clc1ccc2c(NCCCCNc3nc(N4CCOCC4)nc4ccccc34)ccnc2c1`: the growth in [1] was 59.7%; in experiment [2] it was -43.4% (active); in [3] it was 26.4%; in experiment [4], -9.83% (active); in experiment [5], 4.54% (active); in [6], 71.8%. Besides, the growth was -25.6% (active) in [7], 14.6% in experiment [8], -54.1% (active) in experiment [9] and -46.9% (active) in experiment [10].
In the case of `CC1C(/C=N/Nc2ccccc2)C(C#N)(C#N)C1(C#N)C#N` (stereo not given), the growth is 78.6% in experiment [1]; 88% in experiment [2]; 75.1% in experiment [3]; 57.1% in experiment [4]; 87.9% in experiment [5]; 90.5% in experiment [6]. The growth in experiment [7] was 53.9%; in [8] it was 85.1%; in [9], 92.9%; in experiment [10], 105%.
As to `O=C1NC(=S)N[C@H]1CC(=O)n1cnc2ccccc21`, the growth was 92.3% in experiment [1]; 93.6% in [2]; 105% in experiment [3]; 93% in [4]; 104% in experiment [5]; 96.1% in [6]. The growth is 98.4% in experiment [7], 105% in experiment [8], 102% in experiment [9] and 111% in experiment [10].
Take `CSc1nc(-c2cccc(NC(=O)CCl)c2)c(C#N)c(=O)n1C`: the growth in [1] was 49.1%; in [2], 89.2%; in experiment [3] it was 107%; in experiment [4], 98.7%; in experiment [5], 93.3%; in [6], 42.7%. The growth in experiment [7] was -73.7% (active); in experiment [8], 86.3%; in [9], 53%; in [10], -20.2% (active).
As to `COc1ccc(-n2nc(C)c3c(Nc4ccc(NC(=O)Nc5c(Cl)cccc5Cl)cc4)ncnc32)cc1`, the growth in [1] was 52.1%; in experiment [2] it was 37.2%; in [3], 57.7%; in experiment [4] it was 50.3%; in experiment [5] it was 50.4%; in [6] it was 43.9%. Also, the growth in experiment [7] is 58%; in [8], 44.6%; in experiment [9] it was 55.2%; in experiment [10], 70.1%.
Regarding `C#CCOc1ccc2ncnc(Nc3cccc(CNC(=O)C=C)c3)c2c1`, the growth in experiment [1] is 104% [8.25 µM]; in experiment [2] it was 77.3% [8.25 µM]; in experiment [3], 105% [8.25 µM]; in experiment [4], 108% [8.25 µM]; in [5], 101% [8.25 µM]; in experiment [6], 93.3% [8.25 µM]. Moreover, the growth in experiment [7] was 91.9% [8.25 µM]; in experiment [8], 102% [8.25 µM]; in experiment [9], 93.1% [8.25 µM]; in experiment [10], 111% [8.25 µM].
Turning to `N#Cc1cnn(-c2nc3c(Cl)cccc3s2)c1N`, the growth in experiment [1] is 82.6%; in experiment [2] it was 76.2%; in experiment [3], 95%; in experiment [4] it was 81.3%; in experiment [5], 73.4%; in experiment [6] it was 38.8%. The growth in [7] is 67.7%; in [8], 83.6%; in experiment [9], 89.4%; in experiment [10], 92.3%.
For the molecule `CCN(CC)S(=O)(=O)c1ccc(OC)c(NC(=O)c2[nH]c(C)c3c2CCCCC3=O)c1`, the growth in experiment [1] was 46.9%; in [2], 50%; in experiment [3], 44%; in [4], 31.5%; in [5], 53.4%; in experiment [6] it was 38.3%. The growth is 26.9% in [7], 45.2% in experiment [8], 41.5% in experiment [9] and 35.6% in experiment [10].
Consider `Cc1cc(C)nc(SC2=C(Nc3cc(Cl)ccc3O)C(=O)N(Cc3ccccc3)C2=O)n1`, for which the growth was 91.4% [30 µM] in [1]; 85.1% [30 µM] in experiment [2]; -32% [30 µM] (active) in experiment [3]; 102% [30 µM] in experiment [4]; 97.4% [30 µM] in experiment [5]; 42.9% [30 µM] in [6]. The growth is 58.6% [30 µM] in experiment [7], 46.6% [30 µM] in experiment [8], 83.4% [30 µM] in experiment [9] and 112% [30 µM] in [10].
Consider `COc1cc(/C=C/c2cc(/C=C/c3ccc(O)c(OC)c3)n(-c3c(Cl)cccc3Cl)c(=O)n2)ccc1O`, for which the growth in experiment [1] is 29%; in experiment [2], 48.8%; in [3], 72.7%; in experiment [4] it was 50.6%; in experiment [5], 70.8%; in experiment [6], 78.7%. In addition, the growth in experiment [7] was 9.89% (active); in experiment [8], 44.1%; in experiment [9], 29.7%; in experiment [10], 71.8%.
As for `COc1ccc(-n2nc(C)c3c(Oc4ccc(NC(=O)Nc5c(Cl)cccc5Cl)cc4)ncnc32)cc1`, the growth in experiment [1] was 98.3%; in experiment [2] it was 107%; in experiment [3], 96.8%; in experiment [4], 97.7%; in experiment [5], 101%; in [6] it was 98%. For the same molecule, the growth in experiment [7] is 93.6%; in experiment [8], 103%; in [9], 110%; in [10], 99%.
On to `CN(C)c1ccc(NC(=O)c2ccc(/C=C/C(=O)c3ncc[nH]3)cc2)cc1`, for which the growth is 59.8% in experiment [1]; 89.1% in experiment [2]; 76.1% in experiment [3]; 54.7% in experiment [4]; 25.4% in [5]; 94.1% in [6]. Further, the growth in experiment [7] was 59.4%; in experiment [8], 63.1%; in experiment [9], 47.1%; in experiment [10] it was 37.6%.
As to `CCCCn1c(-c2ccc(C(=O)O/N=C(\N)c3ccc4c(c3)OCO4)cc2)nc(-c2ccccc2)c1-c1ccccc1`, the growth in [1] is 35.3%; in experiment [2], 49.9%; in experiment [3], 66.6%; in [4], 79.7%; in experiment [5], 0.397% (active); in experiment [6], 17.4%. The growth in experiment [7] was -37.1% (active); in experiment [8], 15.7%; in experiment [9], 41.9%; in experiment [10] it was 57.5%.
Consider `O=C(COc1ccc(/C=C2\CSc3ccccc3C2=O)cc1)Nc1nccs1`, for which the growth in experiment [1] was 61.1%; in experiment [2], 97.9%; in experiment [3] it was 87.9%; in experiment [4], 94.5%; in [5], 107%; in [6], 78.8%. Further, the growth in experiment [7] is 7.48% (active); in experiment [8], 100%; in [9] it was 95.7%; in [10], 117%.
`O=C(N=Nc1c(O)[nH]c2ccccc12)c1cc(-c2ccccc2)on1`: the growth in experiment [1] is 95.8%; in experiment [2], 96.8%; in experiment [3], 111%; in experiment [4], 102%; in experiment [5], 102%; in experiment [6], 96.2%. Besides, the growth in [7] was 90.7%; in [8], 107%; in experiment [9] it was 104%; in [10], 122%.
As to `COC(=O)c1ccc2oc(NC(=O)c3ccc(Nc4ccc([N+](=O)[O-])cc4C)c([N+](=O)[O-])c3)nc2c1`, the growth is 95.9% in experiment [1]; 92.1% in experiment [2]; 101% in [3]; 107% in experiment [4]; 101% in experiment [5]; 101% in experiment [6]. The growth in experiment [7] is 94.4%; in experiment [8], 100%; in experiment [9], 99.8%; in experiment [10] it was 107%.
